The nature of test [1]: inhibitors of TNFa-induced NFkB p65 translocation, primary screen, imaging, HUVEC, MLSMR starter and 10KST1 sets (AID 438;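 active = inhibition above 20% together with a positive visual image hit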;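 note: compound added about 3h40 before a 20 min TNFalpha stimulation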;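 for inhibition: signal is the nuclear over cytoplasmic p65 intensity ratio per well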). The settings on record: HUVEC TNFa-induced p65 nuclear translocation; cell count: measured here: nuclei count (cytotoxicity indicator), at 2.08 µM; inhibition: at 2 µM, stronger effect = higher value, 0% TNFa-plus-vehicle, 100% no-TNFa wells.
Test [2] is described as follows: inhibitors of mutant huntingtin aggregation, primary screen, imaging, exon1htt(103Q)mCFP cells, high-content imaging (AID 483;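 active = visual image review flags a hit and inhibition of aggregation exceeds 20%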;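 note: compound exposure lasted 3 days before fixation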;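 for nuclei count: percent of the per-plate median nuclei count of sample wells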). The settings on record: exon1htt(103Q)mCFP cell line, aggregate imaging, at 2 µM; inhibition of aggregation: stronger effect = higher value; nuclei count: measured here: cell count, toxicity.
A short description of test [3]: inhibitors of E-selectin induction by TNFa, primary screen, imaging, HUVEC, immunofluorescence, MLSMR starter and 10KST1 sets (AID 487;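 active = visually confirmed hit in the image check and inhibition above 20%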;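 for inhibition: signal is fraction of cell area covered by stained E-selectin grains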;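 for nuclei count: 100% = median nuclei count of all wells on the same plate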). As to conditions: HUVEC TNFalpha-induced E-selectin immunofluorescence imaging, at 2 µM; inhibition: stronger effect = higher value; nuclei count: measured here: cell number, toxicity.
Test [4] has as its target Voltage-gated potassium channel subunit beta-2 (Rattus norvegicus) (UniProt P62483). Put plainly: KvBeta enzyme negative modulators, primary screen, biochemical, NADPH fluorescence (AID 622;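 active = fluorescence slope higher than the sample average by over 3 SD, cut at about -0.22 in these data, passing the limit was not always enough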;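 note: slope of raw intensity against log time taken from 70 to 1610 s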). The settings on record: recombinant KvBeta, 4-cyanobenzaldehyde reduction, at 10 µM, stronger effect = higher value.
The target is the same in test [5]. The test is described as follows: KvBeta positive modulators, primary screen, biochemical, NADPH fluorescence (AID 623;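 active = NADPH fluorescence slope more negative than the mean of all samples by about 3 SD, 99.7% confidence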;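 note: fluorescence intensity change per second fitted from 20 to 320 s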). As to conditions: Recombinant KvBeta, NADPH fluorescence decrease slope, 10 min; at 10 µM; stronger effect = lower value.
In test [6] the target is Alpha-2C adrenergic receptor (Homo sapiens) (UniProt P18825). The test is described as follows: modulators of alpha2C/GIRK thallium flux, primary screen, cell-based, HEK293 alpha2C/GIRK1/2 (AID 624;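 active = fluorescence slope after compound addition differing from the mean of all screened samples at 99.7% confidence, in either direction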;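 note: slope of fluorescence ratio to pre-addition baseline per second over 15 to 24 s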). The settings on record: thallium flux BTC fluorescence, at 10 µM, actives lie on both sides.
Chain of Alpha-2C adrenergic receptor (Homo sapiens) (P18825 whole entry, looked up): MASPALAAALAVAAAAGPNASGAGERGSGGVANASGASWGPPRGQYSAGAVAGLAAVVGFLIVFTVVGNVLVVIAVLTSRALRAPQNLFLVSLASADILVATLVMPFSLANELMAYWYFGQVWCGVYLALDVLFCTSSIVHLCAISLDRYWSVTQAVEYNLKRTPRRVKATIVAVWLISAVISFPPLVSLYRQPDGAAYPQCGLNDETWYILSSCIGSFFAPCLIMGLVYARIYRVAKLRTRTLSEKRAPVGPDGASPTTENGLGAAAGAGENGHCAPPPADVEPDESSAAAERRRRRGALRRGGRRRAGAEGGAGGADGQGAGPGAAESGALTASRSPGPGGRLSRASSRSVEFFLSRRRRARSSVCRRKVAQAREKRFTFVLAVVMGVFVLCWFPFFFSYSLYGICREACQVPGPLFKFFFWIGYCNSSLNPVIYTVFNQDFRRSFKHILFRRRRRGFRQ
The nature of test [7]: inhibitors of Sendai virus-induced IRF3 signaling, primary screen, TLR/RLR signaling modifier project, cell-based, Sendai virus stimulus, luciferase, 10K MLSCN set (AID 602276;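 active = inhibition at or above 50% at 10 µM; inactive = inhibition below 50%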;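 note: firefly luciferase from ISG56 promoter only with Renilla not read in this screen; 0% = Sendai virus plus DMSO and 100% = medium plus DMSO without virus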). The settings on record: HEK293 RL24 IRF3 luciferase reporter, at 10 µM, stronger effect = higher value. (In general: A reporter such as luciferase makes a cellular process visible.)
Test [8] is described as follows: inhibitors of poly I:C-induced TLR3 signaling, primary screen, cell-based, poly I:C stimulus, luciferase, 10K MLSCN set (AID 602277). As to conditions: HEK293-TLR3 RL24 IRF3 luciferase reporter, at 10 µM, stronger effect = higher value.

Usually inhibition stands for the drop in the measured response relative to a control, in per cent.

Structures are written as SMILES. Active and inactive are the calls of the source.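 Rule for the calls, unless noted: active = inhibition of the reporter signal at or above 50%; inactive = inhibition below 50%.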

Chain of Voltage-gated potassium channel subunit beta-2 (Rattus norvegicus) (P62483 whole entry, looked up): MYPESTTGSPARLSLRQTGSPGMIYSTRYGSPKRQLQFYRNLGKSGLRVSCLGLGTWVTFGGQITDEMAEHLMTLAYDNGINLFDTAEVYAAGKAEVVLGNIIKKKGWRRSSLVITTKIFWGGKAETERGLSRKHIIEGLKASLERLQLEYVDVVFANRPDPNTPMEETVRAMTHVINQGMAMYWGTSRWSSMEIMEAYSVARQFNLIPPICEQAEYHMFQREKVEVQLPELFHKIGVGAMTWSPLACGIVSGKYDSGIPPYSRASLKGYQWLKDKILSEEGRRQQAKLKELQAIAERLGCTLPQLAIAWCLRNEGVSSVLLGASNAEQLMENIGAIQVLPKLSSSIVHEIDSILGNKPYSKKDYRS

With `O=C(CN1CCN(Cc2ccc(F)cc2Cl)C1=O)NCCCN1CCOCC1`, the cell count in test [1] was 477. For the same compound, the inhibition is 7% (inactive) in test [1], -63.8% (inactive) in test [3], 0.912% (inactive) in test [7] and 36.5% (inactive) in test [8]. Also, the inhibition of aggregation in test [2] was -27.6% (inactive). Besides, the results for the nuclei count in test [2] and in test [3] were 65.3% and 99.9%, respectively. Further, the fluorescence slope in test [4] was -0.523 (inactive). The NADPH fluorescence slope in test [5] is -3.8e-05 (inactive). Moreover, in test [6], the slope was 0.00757 (inactive).
With `Clc1cccc(-c2nnc3sc(-c4ccccc4)nn23)c1`, in test [1], the cell count worked out at 625. Moreover, the inhibition in test [1] is -3% (inactive); in test [3], -30.8% (inactive); in test [7] it was -35.9% (inactive); in test [8], -59.7% (inactive). In addition, the inhibition of aggregation in test [2] is -8% (inactive). Besides, the nuclei count in test [2] amounted to 108%; in test [3] it was 104%. The fluorescence slope in test [4] was -0.372 (inactive). Besides, the NADPH fluorescence slope in test [5] was -5.3e-05 (inactive). Moreover, the slope in test [6] was 0.0065 (inactive).
Take `CCN(CC)C(=O)C1CCCc2c1[nH]c1ccc(Cl)cc21` (stereo not drawn): the cell count in test [1] worked out at 674. Further, the inhibition in test [1] is -18.9% (inactive); in test [3], -47.8% (inactive); in test [7], -47.5% (inactive); in test [8], -12.1% (inactive). Further, in test [2], the inhibition of aggregation was -0.9% (inactive). Also, the nuclei count in test [2] came out at 109%; in test [3], 104%. The fluorescence slope in test [4] is -0.539 (inactive). In addition, the NADPH fluorescence slope in test [5] is -3.5e-05 (inactive). In addition, the slope in test [6] is 0.00741 (inactive).
As for `Cc1ccc(NC(=O)C2CCCN(S(=O)(=O)c3cnc[nH]3)C2)cc1F` (stereo not drawn), in test [1], the cell count is 521. Moreover, the inhibition is 0.9% (inactive) in test [1], -108% (inactive) in test [3], 22.4% (inactive) in test [7] and 21.8% (inactive) in test [8]. The inhibition of aggregation in test [2] is 7.3% (inactive). The results for the nuclei count in test [2] and in test [3] were 99.9% and 126%, respectively. Moreover, the fluorescence slope in test [4] was -0.521 (inactive). For the same compound, in test [5], the NADPH fluorescence slope is -4.2e-05 (inactive). Also, the slope in test [6] is 0.00688 (inactive).
Consider `Cc1ccc(NC(=O)C2CCCN2S(=O)(=O)c2cccc3cccnc23)cc1F` (stereo not drawn), for which the cell count in test [1] amounted to 577. The inhibition in test [1] is -1.1% (inactive); in test [3] it was -56.2% (inactive); in test [7], 9.99% (inactive); in test [8] it was 33.6% (inactive). In addition, the inhibition of aggregation in test [2] is 3.5% (inactive). Further, the nuclei count worked out at 71.6% in test [2] and 100% in test [3]. Further, the fluorescence slope in test [4] was -0.55 (inactive). Moreover, in test [5], the NADPH fluorescence slope is -3.9e-05 (inactive). Also, the slope in test [6] was 0.00633 (inactive).
For `O=C(Nc1ccc2c(c1)OCCO2)c1ccco1`, the cell count in test [1] amounted to 337. Moreover, the inhibition in test [1] was -3.5% (inactive); in test [3] it was 6.1% (inactive); in test [7], -48.4% (inactive); in test [8], -81.4% (inactive). Also, in test [2], the inhibition of aggregation is -13.9% (inactive). The figures for the nuclei count in test [2] and in test [3] were 118% and 102%, respectively. For the same compound, in test [4], the fluorescence slope was -0.488 (inactive). Besides, the NADPH fluorescence slope in test [5] is -3.7e-05 (inactive). Also, the slope in test [6] is 0.00709 (inactive).
In the case of `Fc1ccc(C(c2nnnn2Cc2ccco2)N2CCN(C3CCCCC3)CC2)cc1` (stereo not drawn), the cell count in test [1] was determined as 297. Further, the inhibition was -3.3% (inactive) in test [1], -98.2% (inactive) in test [3], -10.1% (inactive) in test [7] and -16.4% (inactive) in test [8]. The inhibition of aggregation in test [2] is 11.4% (inactive). For the same compound, the results for the nuclei count in test [2] and in test [3] were 98% and 130%, respectively. Besides, the fluorescence slope in test [4] is -0.552 (inactive). Moreover, the NADPH fluorescence slope in test [5] was 3.4e-05 (inactive). Further, the slope in test [6] was 0.00429 (inactive).
As to `COCCSc1nnc(NC(=O)Cc2ccccc2OC)s1`, the cell count in test [1] was 660. Also, the inhibition in test [1] was -15.1% (inactive); in test [3] it was -30.7% (inactive); in test [7], 16.6% (inactive); in test [8], 25.8% (inactive). Moreover, in test [2], the inhibition of aggregation is 5.4% (inactive). In addition, the nuclei count was 94.2% in test [2] and 103% in test [3]. The fluorescence slope in test [4] was -0.411 (inactive). Further, the NADPH fluorescence slope in test [5] is -5.1e-05 (inactive). Also, the slope in test [6] was 0.00483 (inactive).
For `CC1=C(C)[N+](=O)C2CCCCC2N1[O-]` (stereo not drawn), the cell count in test [1] was found to be 705. In addition, the inhibition is 3.9% (inactive) in test [1], 58% (inactive) in test [3], -0.132% (inactive) in test [7] and 16.1% (inactive) in test [8]. Besides, in test [2], the inhibition of aggregation was 13.8% (inactive). Also, the results for the nuclei count in test [2] and in test [3] were 104% and 86.5%, respectively. In addition, the fluorescence slope in test [4] is -0.368 (inactive). Besides, the NADPH fluorescence slope in test [5] is -0.000147 (inactive). The slope in test [6] was 0.00784 (inactive).
Turning to `Cc1ccc(Cl)cc1N1CCN(C(=O)CN2C(=O)c3cccc4cccc2c34)CC1`, in test [1], the cell count turned out to be 771. In addition, the inhibition was -7.2% (inactive) in test [1], -11.6% (inactive) in test [3], 9.95% (inactive) in test [7] and 8.22% (inactive) in test [8]. Moreover, in test [2], the inhibition of aggregation is -2.2% (inactive). In addition, the nuclei count in test [2] came out at 89.4%; in test [3], 101%. Besides, the fluorescence slope in test [4] was -0.341 (inactive). In addition, in test [5], the NADPH fluorescence slope is 4.7e-06 (inactive). In addition, the slope in test [6] was 0.0104 (active).
As for `CC(=O)Nc1ccc(NC(=O)Cn2cc3c(n2)CCC(C)C3)cc1` (stereo not drawn), the cell count in test [1] turned out to be 549. The inhibition is -6.3% (inactive) in test [1], -58.6% (inactive) in test [3], 16.6% (inactive) in test [7] and 23% (inactive) in test [8]. Also, the inhibition of aggregation in test [2] is 3.5% (inactive). Besides, the nuclei count in test [2] was determined as 95.1%; in test [3], 103%. In test [4], the fluorescence slope is -0.284 (inactive). For the same compound, the NADPH fluorescence slope in test [5] was -4.3e-05 (inactive). For the same compound, the slope in test [6] was 0.00496 (inactive).
Regarding `CC(C)Cc1nc2oc3c(N4CCN(CCO)CC4)ncnc3c2c2c1CCCC2`, the cell count in test [1] turned out to be 450. Moreover, the inhibition in test [1] is -11.5% (inactive); in test [3], 6.5% (inactive); in test [7] it was -8.86% (inactive); in test [8], 31.2% (inactive). For the same compound, the inhibition of aggregation in test [2] was -9.1% (inactive). The figures for the nuclei count in test [2] and in test [3] were 99.9% and 119%, respectively. Also, the fluorescence slope in test [4] was -0.475 (inactive). Besides, the NADPH fluorescence slope in test [5] is 4e-05 (inactive). Besides, in test [6], the slope was 0.00359 (inactive).
As to `COc1cccc(-c2noc(-c3cccs3)n2)c1`, in test [1], the cell count was 390. Moreover, the inhibition in test [1] is -0.7% (inactive); in test [3], -29.5% (inactive); in test [7] it was 6.14% (inactive); in test [8] it was -8.84% (inactive). Also, in test [2], the inhibition of aggregation is 11.7% (inactive). In addition, the nuclei count in test [2] was 110%; in test [3] it was 131%. The fluorescence slope in test [4] was -0.619 (inactive). The NADPH fluorescence slope in test [5] was 2.2e-06 (inactive). Moreover, the slope in test [6] was 0.00482 (inactive).

The values above are taken from PubChem BioAssay.
